Screen size: about 320,000 compounds; about 22,000 (6.9%) were called active. Roughly 27% stayed inconclusive and do not appear here. Many of the other results were omitted from the sample, so actives are more common in it than they were. Values without a mark were called inactive. The call rests on the fitted dose curve; in most records, active means well fitted inhibition curve with a large enough effect; inconclusive means small, poorly fitted or top-dose-only effect, or another doubt; inactive means no such curve, though single readings can be large or run the other way.
On the % scale 0 is the no-effect control and ±100 the full control effect; potency means the concentration at half of the fitted maximal effect.

This test can be described thus: Primary qHTS for delayed death inhibitors of the malarial parasite plastid, 96 hour incubation. As to conditions: P. falciparum luciferase reporter growth; series mostly up to 28.7 µM; activity change, negative = inhibition: at the top concentration. An excerpt:
The goal of this screen is to discover new antimalarial compounds that act by inhibiting the development of the apicoplast in the malarial parasite Plasmodium falciparum. The biochemical processes that make this organelle essential for erythrocytic stage parasites are not well understood. However, antibiotics such as azithromycin and tetracycline, which target the apicoplast translational machinery, have a potent antimalarial effect.
We have developed a cell-based assay that measures parasite growth based on the expression of an integrated copy of a firefly luciferase reporter. To detect small molecules that cause this "delayed death" phenotype, erythrocytes infected with the luciferase-expressing parasites were incubated with compounds for either one or two generations, corresponding to 48 and 96 hours, respectively. Compounds that inhibit parasite growth in the second generation, but not the first, should be enriched in antimalarials that target the apicoplast. Growth inhibition is detected by a decrease in luciferase activity.
Assay Provider: David Fidock and Eric Ekland, Columbia University
Keywords: NIH Roadmap, MLPCN, MLI, MLSMR, qHTS, NCGC, qHTS, malaria, luciferase, viability
Four microliters of infected erythrocytes (2% hematocrit, 0.05% parasitemia final concentration) in culture medium were dispensed and the plates incubated for 96 hours at 37 C in 5% CO2. Two microliters of luciferase detection reagent was added and luminescence was detected by a ViewLux (PerkinElmer) reader.
As for `Cc1ccc([N+](=O)[O-])cc1S(=O)(=O)N1CCCN(C)CC1`, the “activity change, negative = inhibition” value was 13% (inactive).

Consider `COc1ccc(C/C(C)=N/NC(=O)c2ccncc2)cc1`, for which the “activity change, negative = inhibition” value is 13.4% (inactive).

On to `COc1cccc(-n2c(=S)sc3c(=O)n(-c4ccccc4C)c(SCC(=O)O)nc32)c1`, for which the “activity change, negative = inhibition” value was 23.6% (inactive).

For the compound `O=c1[nH]c(SCc2cccc(F)c2)nc2ccccc12`, the “activity change, negative = inhibition” value was -15.5% (inactive).

As for `O=C(NCC1CCCO1)/C(=C/c1ccc(Cl)cc1)NC(=O)c1ccccc1` (configuration not stated), the “activity change, negative = inhibition” value was -28.1% (inactive).

Turning to `O=C(COC(=O)c1ncc(Cl)c(Cl)c1Cl)NNC(=O)c1ccccc1`, the “activity change, negative = inhibition” value is -2.5% (inactive).

Turning to `COc1ccc(C(=O)Nc2ccccc2C(=O)NCc2ccco2)cc1`, the “activity change, negative = inhibition” value is 5.08% (inactive).

`Cc1cccc(NC(=S)NC(=O)c2ccc(Br)o2)c1`: the “activity change, negative = inhibition” value is 48.5% (inactive).

Consider `CC(OC(=O)CNC(=O)c1ccc(Cl)c([N+](=O)[O-])c1)C(=O)NCc1ccco1` (configuration not stated), for which the “activity change, negative = inhibition” value is 7.29% (inactive).

For the compound `COCCCNC(=S)N1CCN(c2nc(-c3cccc(OC)c3)cs2)CC1`, the “activity change, negative = inhibition” value was 10.2% (inactive).

`Cc1ccc(C)c(S(=O)(=O)N2CCN(C(=O)Nc3ccccc3)CC2)c1`: the “activity change, negative = inhibition” value was 37.2% (inactive).

For the compound `COc1cccc(C(=O)Nc2nnc(S(=O)(=O)N3CCCCC3)s2)c1`, the “activity change, negative = inhibition” value was 39.1% (inactive).

With `CC(=O)c1cccc(NC(=O)c2cc(C)nn2-c2ccccc2)c1`, the “activity change, negative = inhibition” value is 34.6% (inactive).

As to `CCC(=O)c1ccc(OCC(=O)OCC(=O)NC2CCCCCC2)cc1`, the “activity change, negative = inhibition” value is 19.3% (inactive).

For the compound `Cc1nn(CC(=O)NCC2CCCO2)c(=O)c2cc3ccccc3n12` (configuration not stated), the “activity change, negative = inhibition” value is -29.6% (inactive).

Regarding `O=C(c1cccs1)N1CCN(Cc2ccc3c(c2)OCO3)CC1`, the “activity change, negative = inhibition” value was -18.2% (inactive).

As to `COc1ccc(NS(=O)(=O)c2cccc(C(=O)NCCc3ccc(S(N)(=O)=O)cc3)c2)cc1`, the “activity change, negative = inhibition” value is -29.3% (inactive).

For the compound `COc1cccc(-c2nnc(NC(=O)c3ccc(S(=O)(=O)N(CC(C)C)CC(C)C)cc3)o2)c1`, the Potency is 1.65 µM (active).

For the compound `CCN(CC)c1ccc(/C=N/NC(=O)CNC(=O)c2cccnc2)cc1`, the “activity change, negative = inhibition” value was -2.84% (inactive).

Turning to `CC(=O)c1ccc(NC(=O)C2CC(=O)Nc3nc4ccccc4n32)cc1` (configuration not stated), the “activity change, negative = inhibition” value is 5.37% (inactive).

With `NC(=O)CN1CCCC1c1ccc2c(c1)OCCO2` (configuration not stated), the “activity change, negative = inhibition” value is 37.4% (inactive).

Consider `NCC(=O)c1cccc2ccc[n+]([O-])c12`, for which the “activity change, negative = inhibition” value is 36.4% (inactive).

`COc1ccc(CC(=O)Nc2c3c(nn2-c2cccc(Cl)c2)CS(=O)C3)cc1` (configuration not stated): the Potency is 1.47 µM (active).

As to `Cc1cccc(-c2c(NC(=O)c3ccco3)oc3ccc(Cl)cc3c2=O)c1`, the “activity change, negative = inhibition” value was 2.39% (inactive).

With `COCc1c(C(=O)N/N=C\c2cccnc2)nnn1-c1nonc1N`, the “activity change, negative = inhibition” value is -18.9% (inactive).

On to `CCOc1ccc2nc(NCCNS(=O)(=O)c3ccccc3)c(C#N)cc2c1`, for which the Potency was 13.1 µM (active).

Take `CC1CN(C(=S)Nc2ccccc2F)CC(C)O1` (configuration not stated): the “activity change, negative = inhibition” value is -42% (inactive).

Turning to `Cc1n[nH]c(=O)c2c(NC(=O)CSc3cc(Cl)ccc3Cl)oc(C)c12`, the “activity change, negative = inhibition” value is 11.3% (inactive).

In the case of `CCOc1ccc(CN2CCN(CCCc3ccccc3)C(CCO)C2)cc1` (configuration not stated), the “activity change, negative = inhibition” value was 32.4% (inactive).

With `Nc1nnnn1/N=C/c1cccc(Br)c1`, the “activity change, negative = inhibition” value was -28.6% (inactive).

Take `Cc1ccc(Sc2cc(C(=O)c3ccccc3C(=O)O)ccc2[N+](=O)[O-])cc1`: the “activity change, negative = inhibition” value is -11.7% (inactive).

Consider `CN1CN(C)c2ccc([N+](=O)[O-])c3cccc1c23`, for which the “activity change, negative = inhibition” value was 41.2% (inactive).

Regarding `O=C(O)c1ccc(NS(=O)(=O)c2ccc3c(c2)C(=O)c2cc(S(=O)(=O)Nc4ccc(C(=O)O)cc4)ccc2-3)cc1`, the Potency is 0.329 µM (active).

As for `CCCn1nnc(NC(=O)COc2ccc(CC)cc2)n1`, the “activity change, negative = inhibition” value is 5.36% (inactive).

Consider `CCC(=C/c1sc2ccc3ccccc3c2[n+]1C)/C=C1\Sc2ccc3ccccc3c2N1C`, for which the Potency is 9.28 µM (active).

Take `Oc1cc2c(cc1CN1CCN(c3ccccc3)CC1)OCO2`: the “activity change, negative = inhibition” value was 1.62% (inactive).

As to `Cc1ccc(C(=O)OCC(=O)Nc2ccc(Cl)cn2)cc1S(=O)(=O)N1CCOCC1`, the “activity change, negative = inhibition” value was 3.68% (inactive).

Take `O=C(NCC1CCN(Cc2ccccc2Cl)CC1)Nc1cccc(Cl)c1`: the Potency is 1.65 µM (active).

Consider `O=C(Nc1cccc(Cl)c1)c1cc([N+](=O)[O-])ccc1N1CCN(CCO)CC1`, for which the Potency was 3.29 µM (active).

With `O=C(c1cccc2ccccc12)N1CCN(c2ccccc2F)CC1`, the “activity change, negative = inhibition” value is -12.8% (inactive).

As to `Cc1ccc(-n2c(O)c(C=Nc3ccc(S(=O)(=O)Nc4ncccn4)cc3)c3ccccc3c2=O)cc1C`, the “activity change, negative = inhibition” value is 38.1% (inactive).

As to `CCn1c(SCC(=O)Nc2ccc(C)cc2)nc2nc3c(cc2c1=O)CCCC3`, the Potency is 14.7 µM (active).

With `COc1cccc(NC(=O)CN2CCN(c3nc(-c4cccc(OC)c4)cs3)CC2)c1`, the “activity change, negative = inhibition” value was -2.14% (inactive).

With `Cc1ccc(OCCOCCOc2ccc(Br)cc2/C=N\NC(=O)c2ccncc2)cc1`, the Potency was 5.22 µM (active).

Consider `CCOC(=O)N1CCN(CCC(=O)Nc2ccccc2)CC1`, for which the “activity change, negative = inhibition” value is -13.3% (inactive).

For `COc1ccccc1NC(=O)C1CCN(C(=O)c2ccc(C(C)(C)C)cc2)CC1`, the “activity change, negative = inhibition” value is 25.4% (inactive).

As to `Cc1c(C(C)CCCO)oc(=O)c2c1Oc1c(C)c(C(C)C[C@@H](C)O)oc(=O)c1C2` (some centres not stated), the “activity change, negative = inhibition” value was -32.3% (inactive).

`CC(O)c1nc2ccccc2n1Cc1ccc([N+](=O)[O-])cc1` (configuration not stated): the Potency is 1.85 µM (active).

Turning to `COc1ccc(F)cc1S(=O)(=O)N1CCCCC1`, the “activity change, negative = inhibition” value is -25.6% (inactive).

Consider `Cc1ccc(C)c(NC(=O)COC(=O)Cn2c(C)csc2=O)c1`, for which the “activity change, negative = inhibition” value was -25.6% (inactive).

`CS(=O)(=O)c1ccc(Cl)c(NC(=O)COC(=O)c2ncc(Cl)c(Cl)c2Cl)c1`: the “activity change, negative = inhibition” value was 19.4% (inactive).

`NC(=O)c1cc(-c2cccnc2)nc2ccc(Br)cc12`: the “activity change, negative = inhibition” value is 30.9% (inactive).
